Assay results reported in ChEMBL document CHEMBL3988442, “University of Dundee, Small-Polar-MMV Screening Library” (2021).
For some assays here: Entries with a potency or affinity are not part of this list.

How the values were obtained:
Design in all cases: scale not given: direction of the effect not stated beside the values
[1] = target: Protein translocase subunit SecA (Escherichia coli (strain K12)) (UniProt P10408); test: Assay to Identify E. coli SecA ATPase Inhibitors; format: functional; details: 30 µM
[2] = target: T1, Ubiquitin-activating enzyme e1, putative (Leishmania donovani (strain BPK282A1)) (UniProt E9BSI1); test: Leishmania donovani Ubiquitin Activating Enzyme (LdE1); format: functional; details: 30 µM
T1 sequence (whole entry): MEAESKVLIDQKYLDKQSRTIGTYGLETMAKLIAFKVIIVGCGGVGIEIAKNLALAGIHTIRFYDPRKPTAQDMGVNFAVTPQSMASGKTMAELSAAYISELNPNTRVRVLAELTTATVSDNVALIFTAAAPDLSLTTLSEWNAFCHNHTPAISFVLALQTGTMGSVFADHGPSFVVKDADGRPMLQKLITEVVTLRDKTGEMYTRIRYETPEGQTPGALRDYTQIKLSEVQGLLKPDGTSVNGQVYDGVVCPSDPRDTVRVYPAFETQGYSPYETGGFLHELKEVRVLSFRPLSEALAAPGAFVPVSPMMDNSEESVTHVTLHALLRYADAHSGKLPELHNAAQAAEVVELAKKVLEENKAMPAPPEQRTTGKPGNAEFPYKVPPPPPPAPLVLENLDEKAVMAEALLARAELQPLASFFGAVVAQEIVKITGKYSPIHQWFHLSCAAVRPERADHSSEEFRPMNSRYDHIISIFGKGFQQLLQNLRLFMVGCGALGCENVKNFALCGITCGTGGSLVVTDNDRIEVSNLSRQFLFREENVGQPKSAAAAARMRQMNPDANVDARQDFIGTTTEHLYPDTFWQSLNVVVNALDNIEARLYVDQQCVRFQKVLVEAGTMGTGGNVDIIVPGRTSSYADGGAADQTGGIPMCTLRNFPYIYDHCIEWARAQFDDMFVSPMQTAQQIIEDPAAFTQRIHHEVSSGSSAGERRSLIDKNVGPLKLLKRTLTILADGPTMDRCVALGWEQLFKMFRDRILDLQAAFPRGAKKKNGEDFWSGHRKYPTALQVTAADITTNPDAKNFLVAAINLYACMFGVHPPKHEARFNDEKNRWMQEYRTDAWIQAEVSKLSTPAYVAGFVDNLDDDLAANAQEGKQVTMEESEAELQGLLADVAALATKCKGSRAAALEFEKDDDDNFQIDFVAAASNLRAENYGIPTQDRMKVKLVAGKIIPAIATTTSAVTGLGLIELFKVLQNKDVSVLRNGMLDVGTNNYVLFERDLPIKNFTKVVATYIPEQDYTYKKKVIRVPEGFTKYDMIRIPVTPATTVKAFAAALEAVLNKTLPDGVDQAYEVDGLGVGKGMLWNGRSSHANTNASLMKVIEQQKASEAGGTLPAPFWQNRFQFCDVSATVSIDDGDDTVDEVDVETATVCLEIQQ

[3] = target: Sialic acid-binding Ig-like lectin 9 (Homo sapiens) (UniProt Q9Y336); test: Hs-Siglec9 ALPHAscreen SOP 20170721; details: 10 µM
[4] = test system: Trypanosoma cruzi; test: Trypanosoma cruzi phosphomannomutase and mannose-1-phosphate guanylyltransferase assay; format: functional; details: 10 µM
[5] = target: T2, Arginase-2, mitochondrial (Homo sapiens) (UniProt P78540); test: in vitro enzyme assay to detect the production of urea directly proportional to the activity of Arginase II; format: functional; details: 33.3 µM; further: in the data most compounds retested in dose-response had high values
T2 sequence (whole entry): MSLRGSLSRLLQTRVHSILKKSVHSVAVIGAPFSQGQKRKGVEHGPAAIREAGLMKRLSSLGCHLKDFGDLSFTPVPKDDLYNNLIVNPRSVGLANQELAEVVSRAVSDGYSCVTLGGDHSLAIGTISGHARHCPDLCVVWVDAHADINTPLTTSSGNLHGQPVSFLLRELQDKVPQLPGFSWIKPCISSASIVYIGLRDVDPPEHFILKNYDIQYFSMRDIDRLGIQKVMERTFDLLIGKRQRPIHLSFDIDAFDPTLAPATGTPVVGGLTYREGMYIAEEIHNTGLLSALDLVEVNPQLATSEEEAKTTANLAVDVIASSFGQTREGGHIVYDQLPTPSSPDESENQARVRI

[6] = target: T3, Proteasome subunit beta (Trypanosoma cruzi) (UniProt O96673); test: Trypanosoma cruzi proteasome chymotrypsin-like activity (TcProtChymo) assay.; further: in the data most compounds retested in dose-response had high values; format: functional; details: 9.37 µM
T3 sequence (whole entry): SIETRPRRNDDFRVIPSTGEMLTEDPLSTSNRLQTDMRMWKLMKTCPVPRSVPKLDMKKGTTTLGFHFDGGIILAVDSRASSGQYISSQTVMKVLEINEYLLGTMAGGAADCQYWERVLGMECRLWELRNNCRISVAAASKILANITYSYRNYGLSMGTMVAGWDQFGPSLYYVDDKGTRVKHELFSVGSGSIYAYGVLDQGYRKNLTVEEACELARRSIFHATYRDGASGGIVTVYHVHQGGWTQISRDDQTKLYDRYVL

[7] = species on record: Homo sapiens; test: To identify inhibition of the IFN signalling (Jak-Stat) pathway via expression of an eGFP reporter gene under the control of an IFN-stimulated response element (ISRE) containing MxA promoter.; format: functional; details: 30 µM
[8] = target: T4, Tyrosyl-tRNA synthetase, putative (Trypanosoma cruzi (strain CL Brener)) (UniProt Q4DSP6); test: Trypanosoma cruzi tyrosyl tRNA synthetase (TcYRS) _High Tyrosine SOP; format: functional; details: 30 µM; further: in the data most compounds retested in dose-response had high values
T4 sequence (whole entry): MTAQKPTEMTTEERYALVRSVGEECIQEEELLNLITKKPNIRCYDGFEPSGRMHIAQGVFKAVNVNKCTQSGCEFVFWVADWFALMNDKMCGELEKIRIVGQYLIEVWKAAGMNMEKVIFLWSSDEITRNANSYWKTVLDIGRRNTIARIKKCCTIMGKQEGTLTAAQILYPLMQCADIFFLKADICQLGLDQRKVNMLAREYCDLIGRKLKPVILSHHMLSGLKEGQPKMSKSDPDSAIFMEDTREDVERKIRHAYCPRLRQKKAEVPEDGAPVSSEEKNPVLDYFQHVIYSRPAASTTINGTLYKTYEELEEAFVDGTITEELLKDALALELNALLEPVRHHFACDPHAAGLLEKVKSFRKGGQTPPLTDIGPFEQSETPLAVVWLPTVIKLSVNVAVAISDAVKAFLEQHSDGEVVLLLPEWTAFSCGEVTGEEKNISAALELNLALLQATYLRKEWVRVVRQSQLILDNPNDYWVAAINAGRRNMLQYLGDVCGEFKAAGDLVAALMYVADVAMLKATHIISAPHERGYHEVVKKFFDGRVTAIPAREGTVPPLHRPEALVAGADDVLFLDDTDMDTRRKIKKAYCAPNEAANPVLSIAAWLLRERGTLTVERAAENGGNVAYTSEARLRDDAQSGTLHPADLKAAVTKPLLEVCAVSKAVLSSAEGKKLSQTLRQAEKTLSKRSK

[9] = target: T4, Tyrosyl-tRNA synthetase, putative (Trypanosoma cruzi (strain CL Brener)); test: Trypanosoma cruzi tyrosyl tRNA synthetase (TcYRS) SOP; format: functional; details: 30 µM
[10] = target: Chromo domain-containing protein 1 (Saccharomyces cerevisiae (strain ATCC 204508 / S288c) (Baker's yeast)) (UniProt P32657); test: ScCHD-1 Enzyme Inhibition Assay; format: functional; details: 30 µM; further: in the data most compounds retested in dose-response had high values
Sequence of Chromo domain-containing protein 1 (Saccharomyces cerevisiae (strain ATCC 204508 / S288c) (Baker's yeast)) (P32657 whole entry, the tested form may be a part): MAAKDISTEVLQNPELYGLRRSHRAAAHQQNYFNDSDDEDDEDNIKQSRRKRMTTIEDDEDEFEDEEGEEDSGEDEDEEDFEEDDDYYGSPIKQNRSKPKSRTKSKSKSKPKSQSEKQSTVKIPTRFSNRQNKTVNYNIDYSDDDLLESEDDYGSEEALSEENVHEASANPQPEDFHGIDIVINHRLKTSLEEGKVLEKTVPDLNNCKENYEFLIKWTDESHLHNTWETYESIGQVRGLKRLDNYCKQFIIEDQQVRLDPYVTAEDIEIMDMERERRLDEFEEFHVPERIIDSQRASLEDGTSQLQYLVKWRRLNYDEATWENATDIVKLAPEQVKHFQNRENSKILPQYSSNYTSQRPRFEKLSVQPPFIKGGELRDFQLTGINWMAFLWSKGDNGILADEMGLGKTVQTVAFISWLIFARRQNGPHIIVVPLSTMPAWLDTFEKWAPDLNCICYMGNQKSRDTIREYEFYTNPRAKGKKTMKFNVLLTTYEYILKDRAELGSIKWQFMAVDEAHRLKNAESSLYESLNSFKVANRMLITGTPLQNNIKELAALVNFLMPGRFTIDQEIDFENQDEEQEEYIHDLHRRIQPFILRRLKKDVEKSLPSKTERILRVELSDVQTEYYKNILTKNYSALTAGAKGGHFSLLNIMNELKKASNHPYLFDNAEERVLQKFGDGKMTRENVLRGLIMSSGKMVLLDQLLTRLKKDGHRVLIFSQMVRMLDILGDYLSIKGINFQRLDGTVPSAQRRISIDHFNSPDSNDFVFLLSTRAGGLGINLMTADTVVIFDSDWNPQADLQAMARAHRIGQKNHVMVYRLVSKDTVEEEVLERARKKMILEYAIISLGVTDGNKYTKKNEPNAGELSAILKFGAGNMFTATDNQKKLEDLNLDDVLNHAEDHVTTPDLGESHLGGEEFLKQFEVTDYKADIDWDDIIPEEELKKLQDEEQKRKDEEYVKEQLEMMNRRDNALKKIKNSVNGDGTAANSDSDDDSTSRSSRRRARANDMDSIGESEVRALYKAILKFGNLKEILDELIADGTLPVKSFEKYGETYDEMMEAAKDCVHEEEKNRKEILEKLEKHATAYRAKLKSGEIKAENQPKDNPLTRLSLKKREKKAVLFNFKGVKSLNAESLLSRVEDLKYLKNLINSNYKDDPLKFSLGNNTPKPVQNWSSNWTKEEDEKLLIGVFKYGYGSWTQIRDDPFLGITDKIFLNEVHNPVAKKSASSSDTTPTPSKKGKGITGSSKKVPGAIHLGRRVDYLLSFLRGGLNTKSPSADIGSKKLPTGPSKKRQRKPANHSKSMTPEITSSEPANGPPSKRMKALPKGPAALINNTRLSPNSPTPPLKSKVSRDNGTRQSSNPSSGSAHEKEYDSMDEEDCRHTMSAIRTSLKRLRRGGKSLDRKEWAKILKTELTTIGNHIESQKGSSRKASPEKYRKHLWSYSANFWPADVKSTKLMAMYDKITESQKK

Sequence of Protein translocase subunit SecA (Escherichia coli (strain K12)) (P10408 whole entry): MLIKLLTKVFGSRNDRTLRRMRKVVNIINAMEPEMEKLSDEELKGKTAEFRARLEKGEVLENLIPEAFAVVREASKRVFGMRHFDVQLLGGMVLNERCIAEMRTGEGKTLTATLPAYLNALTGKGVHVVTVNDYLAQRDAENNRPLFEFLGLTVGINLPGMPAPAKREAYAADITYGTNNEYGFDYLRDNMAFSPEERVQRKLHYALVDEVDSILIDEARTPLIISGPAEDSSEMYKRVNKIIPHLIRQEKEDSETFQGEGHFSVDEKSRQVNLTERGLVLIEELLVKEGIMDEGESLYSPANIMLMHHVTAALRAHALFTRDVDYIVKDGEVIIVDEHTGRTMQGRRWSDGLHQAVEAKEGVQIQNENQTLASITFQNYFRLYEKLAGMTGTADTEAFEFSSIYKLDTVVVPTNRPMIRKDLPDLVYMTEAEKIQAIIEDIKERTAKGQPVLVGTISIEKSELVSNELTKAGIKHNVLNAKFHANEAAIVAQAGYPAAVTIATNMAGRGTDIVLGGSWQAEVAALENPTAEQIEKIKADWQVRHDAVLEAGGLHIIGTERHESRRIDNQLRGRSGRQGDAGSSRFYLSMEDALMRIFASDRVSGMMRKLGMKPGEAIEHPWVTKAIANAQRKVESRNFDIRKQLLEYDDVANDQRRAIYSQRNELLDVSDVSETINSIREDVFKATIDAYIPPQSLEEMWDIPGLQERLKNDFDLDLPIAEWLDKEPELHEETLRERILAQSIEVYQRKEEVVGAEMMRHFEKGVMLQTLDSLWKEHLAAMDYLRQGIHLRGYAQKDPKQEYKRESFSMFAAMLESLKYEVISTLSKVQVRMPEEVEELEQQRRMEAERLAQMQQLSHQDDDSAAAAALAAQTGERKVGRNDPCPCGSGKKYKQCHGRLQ
Sequence of Sialic acid-binding Ig-like lectin 9 (Homo sapiens) (Q9Y336 whole entry): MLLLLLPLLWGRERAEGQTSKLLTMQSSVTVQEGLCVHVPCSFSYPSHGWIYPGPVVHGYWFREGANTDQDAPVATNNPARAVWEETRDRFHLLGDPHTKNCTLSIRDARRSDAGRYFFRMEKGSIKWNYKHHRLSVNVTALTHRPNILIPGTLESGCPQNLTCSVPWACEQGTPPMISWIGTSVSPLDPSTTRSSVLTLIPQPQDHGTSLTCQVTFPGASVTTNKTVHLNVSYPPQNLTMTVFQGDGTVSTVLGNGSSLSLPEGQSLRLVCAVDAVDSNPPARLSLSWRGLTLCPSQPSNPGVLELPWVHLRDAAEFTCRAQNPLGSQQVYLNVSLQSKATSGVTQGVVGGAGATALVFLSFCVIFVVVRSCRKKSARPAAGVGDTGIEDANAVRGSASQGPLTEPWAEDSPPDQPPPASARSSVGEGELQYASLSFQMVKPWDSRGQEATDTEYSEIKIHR

SMILES | Percent Effect [1] | Percent Effect [2] | Percent Effect [3] | Percent Effect [4] | Percent Effect [5] | Percent Effect [6] | Percent Effect [7] | Percent Effect [8] | Percent Effect [9] | Percent Effect [10]
CC(C)c1nc(CN2CCCN(Cc3nnc(C4CC4)o3)CC2)no1 | -2.61% | 8% | -2.85% | -0.602% | 4.43% | 17.2% | 14.1% | 3.68% | 7.69% | -9.7%
CC(NC(=O)NCCCn1cncn1)c1ccccc1Cl (stereo not given) | 0.672% | 10.7% | -2.84% | -7.63% | 3.99% | 7.72% | 13.4% | 3.68% | 12.8% | -11%
CC(C)c1cc(C(=O)N(C)Cc2cccc3ncccc23)n(C)n1 | -3.2% | 12% | 13.8% | 0.986% | -1.77% | 13.1% | 36.7% | 3.17% | 12.5% | -26%
CS(=O)(=O)N1CCC(NC(=O)COc2ccc(Cl)c(Cl)c2)CC1 | -0.592% | 15.6% | -0.737% | -2.24% | -2.66% | 3.86% | 10.2% | 13.7% | 28.2% | -8.55%
CC(C)NC(=O)Nc1ccc(CNCc2cccc(C#N)c2)cc1 | 2.25% | 20.8% | 4.68% | 0.933% | -0.615% | 6.84% | 0.521% | 9.8% | 28.2% | -12.8%
CCOC(=O)CNC(=O)c1cccnc1Oc1ccc(Cl)cc1 | 3.19% | 1.3% | 56.3% | 0.375% | 6.85% | 11.6% | 25.5% | 3.87% | 0% | -12.4%
CC(=O)N1C[C@@H](c2ccsc2)[C@@H]2CN(Cc3cccc(Cl)c3)CC[C@@H]21 | -3.63% | 9.33% | 5.9% | -1.97% | 7.08% | 6.9% | 56.9% | 9.52% | 20% | -24.3%
Cc1ccccc1-c1cc(C(=O)NCCN2CCCS2(=O)=O)[nH]n1 | -1.9% | 12.8% | -10.8% | 9.3% | -2.05% | 5.72% | 4.69% | 5.26% | 20.5% | -1.78%
COCCN(C)C[C@@H]1CCC[C@@H]2CN(c3cc(OC)ncn3)C[C@@H]21 | -6.04% | 3.9% | -3.68% | -1.27% | -5.26% | 13.9% | 11.6% | 7.89% | 7.69% | 0.558%
CC(C)C(NC(=O)Cn1ccc(=O)n(C)c1=O)c1ccc(F)cc1 (stereo not given) | 1.48% | 18.2% | -2.41% | -7.09% | 5.53% | 7.19% | 22.3% | 6.86% | 18.8% | -8.33%
CCNC(=O)CCN1CCC(c2cc(N3CCOCC3)nc(C)n2)CC1 | -3.37% | 5.41% | 12.8% | 5.92% | 16.4% | 6.51% | 17.2% | 2.66% | 9.76% | 98.8%
